According to paper PMC7862700, “An all-to-all approach to the identification of sequence-specific readers for epigenetic DNA modifications on cytosine”:

Assays:
Assay in all cases: DAPPL (digital affinity profiling via proximity ligation, sequencing); 10 mM Tris-HCl pH 7.5, 50 mM NaCl, 1 mM DTT, 4% glycerol, room temperature, 30 min; GST-TFs on glutathione beads, 16-mer random dsDNA library, 0.1% formaldehyde crosslink after washing; high values mean tight binding
Details in all cases: protein: recombinant; tags: N-terminal GST; dsDNA, one strand shown
FLI1 = target: T1, FLI1 (Homo sapiens, UniProt Q01543 1-452)
T1 sequence: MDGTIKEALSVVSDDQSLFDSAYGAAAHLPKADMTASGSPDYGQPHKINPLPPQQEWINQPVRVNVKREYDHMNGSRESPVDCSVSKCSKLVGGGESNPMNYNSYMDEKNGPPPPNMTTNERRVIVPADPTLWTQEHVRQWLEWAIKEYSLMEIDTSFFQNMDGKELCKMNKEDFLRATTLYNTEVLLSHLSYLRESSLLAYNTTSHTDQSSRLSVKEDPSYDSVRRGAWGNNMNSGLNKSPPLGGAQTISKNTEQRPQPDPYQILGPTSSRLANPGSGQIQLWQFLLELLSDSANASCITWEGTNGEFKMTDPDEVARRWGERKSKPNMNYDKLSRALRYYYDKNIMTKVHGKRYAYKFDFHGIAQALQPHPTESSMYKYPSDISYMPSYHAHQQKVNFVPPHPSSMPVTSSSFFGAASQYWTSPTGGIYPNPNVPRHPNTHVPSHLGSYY
Method in brief: (§1)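 Yeast served to express human transcription factors as GST fusions, which were then captured on glutathione beads and labelled with DNA barcodes. Pooled with a tag-only sample, they were incubated with 200 nmole of a 16-mer random double-stranded DNA library for 30 min at room temperature in Tris/NaCl/DTT/glycerol buffer, washed, crosslinked with 0.1% formaldehyde, ligated by proximity, amplified by PCR and sequenced. Dividing each hexamer's read frequency for a factor by its frequency for the tag-only sample gives the binding signal.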

GABPA = target: T2, GABPA (Homo sapiens, UniProt Q06546 1-454)
T2 sequence: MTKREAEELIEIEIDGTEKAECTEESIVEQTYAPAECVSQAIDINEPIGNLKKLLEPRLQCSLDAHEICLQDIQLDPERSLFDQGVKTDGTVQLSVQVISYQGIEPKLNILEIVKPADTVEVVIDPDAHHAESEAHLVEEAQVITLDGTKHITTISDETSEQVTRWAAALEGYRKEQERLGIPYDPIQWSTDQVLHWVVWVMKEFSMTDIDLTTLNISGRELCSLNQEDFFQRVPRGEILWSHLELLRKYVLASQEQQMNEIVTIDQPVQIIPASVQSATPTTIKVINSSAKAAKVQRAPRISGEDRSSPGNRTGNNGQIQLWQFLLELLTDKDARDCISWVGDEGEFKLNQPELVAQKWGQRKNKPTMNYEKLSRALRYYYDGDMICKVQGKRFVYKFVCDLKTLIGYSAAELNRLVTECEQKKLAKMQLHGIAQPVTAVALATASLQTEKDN
Method in brief: as §1

ERG = target: T3, ERG (Homo sapiens, UniProt P11308 1-479)
T3 sequence: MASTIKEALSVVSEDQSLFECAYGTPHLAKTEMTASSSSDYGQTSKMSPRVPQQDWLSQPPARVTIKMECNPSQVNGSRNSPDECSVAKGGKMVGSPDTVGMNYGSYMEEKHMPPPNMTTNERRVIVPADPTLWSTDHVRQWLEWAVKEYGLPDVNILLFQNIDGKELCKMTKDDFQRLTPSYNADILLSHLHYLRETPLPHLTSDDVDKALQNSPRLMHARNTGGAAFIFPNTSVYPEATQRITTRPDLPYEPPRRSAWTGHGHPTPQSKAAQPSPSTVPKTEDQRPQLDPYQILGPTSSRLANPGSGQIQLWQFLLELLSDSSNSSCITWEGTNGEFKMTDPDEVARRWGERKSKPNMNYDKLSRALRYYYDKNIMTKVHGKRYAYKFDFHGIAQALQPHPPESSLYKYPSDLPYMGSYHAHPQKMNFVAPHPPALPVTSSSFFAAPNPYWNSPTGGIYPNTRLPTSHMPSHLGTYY
Method in brief: as §1

ELF1 = ELF1 (Homo sapiens, UniProt P32519 1-619)
Chain of ELF1 (P32519 whole entry): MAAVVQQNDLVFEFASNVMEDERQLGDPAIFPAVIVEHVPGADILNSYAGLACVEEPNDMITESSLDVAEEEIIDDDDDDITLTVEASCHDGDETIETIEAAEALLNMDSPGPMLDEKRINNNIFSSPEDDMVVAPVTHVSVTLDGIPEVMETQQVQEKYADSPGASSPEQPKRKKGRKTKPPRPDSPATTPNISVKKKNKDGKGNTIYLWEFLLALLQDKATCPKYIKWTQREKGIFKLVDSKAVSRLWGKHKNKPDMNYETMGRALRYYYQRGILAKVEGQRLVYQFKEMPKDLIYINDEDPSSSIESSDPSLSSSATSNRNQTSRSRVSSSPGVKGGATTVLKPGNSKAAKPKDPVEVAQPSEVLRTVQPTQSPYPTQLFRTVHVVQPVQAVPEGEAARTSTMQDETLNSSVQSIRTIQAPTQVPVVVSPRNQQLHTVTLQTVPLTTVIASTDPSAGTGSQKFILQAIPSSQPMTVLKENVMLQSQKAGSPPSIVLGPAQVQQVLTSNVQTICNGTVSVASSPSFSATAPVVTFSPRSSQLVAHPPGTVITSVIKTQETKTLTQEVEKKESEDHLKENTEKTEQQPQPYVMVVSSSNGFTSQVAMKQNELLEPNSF
Method in brief: as §1

EHF = target: T4, EHF (Homo sapiens, UniProt Q9NZC4 1-300)
T4 sequence: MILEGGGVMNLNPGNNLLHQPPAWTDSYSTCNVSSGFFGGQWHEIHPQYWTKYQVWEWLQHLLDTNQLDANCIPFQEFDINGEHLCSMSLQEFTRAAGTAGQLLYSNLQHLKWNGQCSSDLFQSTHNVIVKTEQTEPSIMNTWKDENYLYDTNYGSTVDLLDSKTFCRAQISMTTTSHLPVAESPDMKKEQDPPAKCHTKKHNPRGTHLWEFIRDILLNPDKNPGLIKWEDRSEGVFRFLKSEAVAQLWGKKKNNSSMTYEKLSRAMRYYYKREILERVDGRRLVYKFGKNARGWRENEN
Method in brief: as §1

SPIB = SPIB (Homo sapiens, UniProt Q01892 1-262)
Chain of SPIB (Q01892 whole entry): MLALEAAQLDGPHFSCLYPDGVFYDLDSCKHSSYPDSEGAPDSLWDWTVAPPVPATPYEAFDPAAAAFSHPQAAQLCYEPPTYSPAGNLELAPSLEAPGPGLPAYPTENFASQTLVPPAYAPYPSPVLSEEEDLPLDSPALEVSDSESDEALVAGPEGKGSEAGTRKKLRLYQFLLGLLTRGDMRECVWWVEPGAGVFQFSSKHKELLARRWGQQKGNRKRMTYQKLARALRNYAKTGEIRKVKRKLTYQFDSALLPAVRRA
Method in brief: as §1

ELK3 = target: T5, ELK3 (Homo sapiens, UniProt P41970 1-407)
T5 sequence: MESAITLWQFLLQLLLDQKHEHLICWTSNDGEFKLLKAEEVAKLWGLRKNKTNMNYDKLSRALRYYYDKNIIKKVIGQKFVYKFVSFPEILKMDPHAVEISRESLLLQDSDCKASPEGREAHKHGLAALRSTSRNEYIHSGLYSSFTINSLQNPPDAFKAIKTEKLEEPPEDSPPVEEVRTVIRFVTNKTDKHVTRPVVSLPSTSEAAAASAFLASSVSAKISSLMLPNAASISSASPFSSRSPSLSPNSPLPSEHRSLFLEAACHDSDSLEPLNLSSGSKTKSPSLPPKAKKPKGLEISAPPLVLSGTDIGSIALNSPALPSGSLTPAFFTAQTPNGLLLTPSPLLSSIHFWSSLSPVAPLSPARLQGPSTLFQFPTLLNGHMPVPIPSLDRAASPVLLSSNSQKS
Method in brief: as §1

SPIC = target: T6, SPIC (Homo sapiens, UniProt Q8N5J4 1-248)
T6 sequence: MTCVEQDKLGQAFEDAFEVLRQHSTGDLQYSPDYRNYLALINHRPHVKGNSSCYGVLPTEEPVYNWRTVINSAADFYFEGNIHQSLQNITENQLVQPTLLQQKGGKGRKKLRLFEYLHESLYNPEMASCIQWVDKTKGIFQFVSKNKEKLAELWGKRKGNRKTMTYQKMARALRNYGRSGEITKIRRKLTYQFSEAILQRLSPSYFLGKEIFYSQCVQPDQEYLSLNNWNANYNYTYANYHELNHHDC
Method in brief: as §1

ELF4 = ELF4 (Homo sapiens, UniProt Q99607 1-663)
Chain of ELF4 (Q99607 whole entry): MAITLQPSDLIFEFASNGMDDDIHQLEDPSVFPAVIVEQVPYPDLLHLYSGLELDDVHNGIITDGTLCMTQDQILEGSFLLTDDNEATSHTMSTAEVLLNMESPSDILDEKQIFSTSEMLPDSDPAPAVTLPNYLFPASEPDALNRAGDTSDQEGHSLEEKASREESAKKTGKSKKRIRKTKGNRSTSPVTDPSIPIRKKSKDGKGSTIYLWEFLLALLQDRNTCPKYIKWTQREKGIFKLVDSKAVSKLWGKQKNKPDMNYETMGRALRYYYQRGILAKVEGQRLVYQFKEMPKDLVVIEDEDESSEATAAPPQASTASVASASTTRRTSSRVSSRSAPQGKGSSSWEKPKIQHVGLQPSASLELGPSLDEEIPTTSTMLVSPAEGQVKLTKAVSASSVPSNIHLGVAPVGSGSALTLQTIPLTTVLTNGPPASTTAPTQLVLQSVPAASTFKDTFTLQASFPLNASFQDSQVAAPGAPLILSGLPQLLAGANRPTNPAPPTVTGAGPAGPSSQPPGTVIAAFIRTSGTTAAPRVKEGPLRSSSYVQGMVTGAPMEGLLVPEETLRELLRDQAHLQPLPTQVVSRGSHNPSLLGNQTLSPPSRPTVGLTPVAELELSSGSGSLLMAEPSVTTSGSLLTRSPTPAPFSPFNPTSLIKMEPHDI
Method in brief: as §1

ELK4 = target: T7, ELK4 (Homo sapiens, UniProt P28324-2 1-405)
T7 sequence: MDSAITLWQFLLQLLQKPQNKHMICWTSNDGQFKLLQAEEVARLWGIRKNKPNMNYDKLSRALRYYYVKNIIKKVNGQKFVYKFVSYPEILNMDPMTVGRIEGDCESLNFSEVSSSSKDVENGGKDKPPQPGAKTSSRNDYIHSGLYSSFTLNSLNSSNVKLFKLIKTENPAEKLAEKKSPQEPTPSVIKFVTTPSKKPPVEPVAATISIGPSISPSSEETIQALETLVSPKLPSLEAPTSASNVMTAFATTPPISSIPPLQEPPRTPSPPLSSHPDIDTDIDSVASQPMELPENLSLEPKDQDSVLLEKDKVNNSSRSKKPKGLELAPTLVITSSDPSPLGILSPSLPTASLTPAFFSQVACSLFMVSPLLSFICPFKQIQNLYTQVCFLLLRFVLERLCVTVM
Method in brief: as §1

ETV2 = target: T8, ETV2 (Homo sapiens, UniProt O00321 1-342)
T8 sequence: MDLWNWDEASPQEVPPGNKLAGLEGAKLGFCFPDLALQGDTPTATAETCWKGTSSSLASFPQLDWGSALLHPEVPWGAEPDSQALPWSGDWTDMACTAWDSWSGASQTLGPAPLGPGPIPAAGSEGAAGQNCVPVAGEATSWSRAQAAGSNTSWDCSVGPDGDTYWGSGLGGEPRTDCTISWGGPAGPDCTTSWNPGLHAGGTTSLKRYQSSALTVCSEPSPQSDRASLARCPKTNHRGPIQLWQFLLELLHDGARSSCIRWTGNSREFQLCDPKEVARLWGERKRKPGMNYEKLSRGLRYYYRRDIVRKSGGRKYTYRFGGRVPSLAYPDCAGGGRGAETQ
Method in brief: as §1

ELF3 = target: T9, ELF3 (Homo sapiens, UniProt P78545 1-371)
T9 sequence: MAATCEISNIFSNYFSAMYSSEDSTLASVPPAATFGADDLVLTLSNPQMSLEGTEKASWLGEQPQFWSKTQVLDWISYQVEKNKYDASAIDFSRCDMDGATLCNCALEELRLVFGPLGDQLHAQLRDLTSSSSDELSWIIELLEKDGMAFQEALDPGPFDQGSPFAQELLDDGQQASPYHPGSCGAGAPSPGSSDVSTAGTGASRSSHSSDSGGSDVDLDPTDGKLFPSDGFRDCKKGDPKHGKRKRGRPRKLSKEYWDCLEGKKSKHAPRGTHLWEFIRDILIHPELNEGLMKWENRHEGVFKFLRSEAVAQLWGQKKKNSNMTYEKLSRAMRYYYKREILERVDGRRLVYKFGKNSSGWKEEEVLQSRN
Method in brief: as §1

ERF = target: T10, ERF (Homo sapiens, UniProt P50548 1-548)
T10 sequence: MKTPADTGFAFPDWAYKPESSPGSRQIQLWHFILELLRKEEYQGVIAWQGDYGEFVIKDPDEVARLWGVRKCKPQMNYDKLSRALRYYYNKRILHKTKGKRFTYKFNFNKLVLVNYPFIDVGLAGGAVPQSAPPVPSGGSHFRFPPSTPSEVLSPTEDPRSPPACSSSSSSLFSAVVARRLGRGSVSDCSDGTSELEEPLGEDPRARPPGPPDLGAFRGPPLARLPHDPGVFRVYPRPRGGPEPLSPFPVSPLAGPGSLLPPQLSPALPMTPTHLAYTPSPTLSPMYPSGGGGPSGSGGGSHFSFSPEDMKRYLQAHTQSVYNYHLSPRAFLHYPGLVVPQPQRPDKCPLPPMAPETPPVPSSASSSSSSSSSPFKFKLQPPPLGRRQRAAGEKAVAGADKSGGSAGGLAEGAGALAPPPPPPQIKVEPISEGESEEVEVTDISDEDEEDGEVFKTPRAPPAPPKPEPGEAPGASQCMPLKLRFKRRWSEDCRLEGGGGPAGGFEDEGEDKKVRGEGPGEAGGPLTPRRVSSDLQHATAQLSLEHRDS
Method in brief: as §1

ETV3L = target: T11, ETV3L (Homo sapiens, UniProt Q6ZN32 1-361)
T11 sequence: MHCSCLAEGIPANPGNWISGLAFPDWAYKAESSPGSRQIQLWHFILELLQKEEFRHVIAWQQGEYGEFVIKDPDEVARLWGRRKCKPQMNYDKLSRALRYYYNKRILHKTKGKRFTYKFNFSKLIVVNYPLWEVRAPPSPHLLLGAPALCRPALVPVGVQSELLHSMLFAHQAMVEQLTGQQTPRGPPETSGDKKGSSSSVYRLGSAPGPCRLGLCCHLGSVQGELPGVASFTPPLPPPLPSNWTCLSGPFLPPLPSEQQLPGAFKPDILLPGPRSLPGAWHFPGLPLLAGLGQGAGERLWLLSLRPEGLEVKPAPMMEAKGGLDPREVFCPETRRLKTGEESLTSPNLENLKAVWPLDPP
Method in brief: as §1

ETV7 = target: T12, ETV7 (Homo sapiens, UniProt Q9Y603 1-341)
T12 sequence: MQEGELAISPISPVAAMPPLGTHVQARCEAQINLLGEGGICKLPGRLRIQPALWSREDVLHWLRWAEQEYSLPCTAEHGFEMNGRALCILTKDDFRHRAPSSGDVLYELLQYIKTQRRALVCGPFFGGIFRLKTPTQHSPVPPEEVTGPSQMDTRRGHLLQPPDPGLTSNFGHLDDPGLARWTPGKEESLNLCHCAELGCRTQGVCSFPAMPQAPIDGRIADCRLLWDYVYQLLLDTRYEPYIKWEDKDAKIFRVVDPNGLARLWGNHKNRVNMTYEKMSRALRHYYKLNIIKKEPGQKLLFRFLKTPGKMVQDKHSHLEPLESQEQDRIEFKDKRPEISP
Method in brief: as §1

CTAGCC
binding signal (FLI1): 1.07 fold enrichment (6-mer frequency, TF over GST control) | binding signal (GABPA): 1 fold enrichment (6-mer frequency, TF over GST control) | binding signal (ERG): 1.01 fold enrichment (6-mer frequency, TF over GST control) | binding signal (ELF1): 1.07 fold enrichment (6-mer frequency, TF over GST control) | binding signal (EHF): 1 fold enrichment (6-mer frequency, TF over GST control) | binding signal (SPIB): 1.02 fold enrichment (6-mer frequency, TF over GST control) | binding signal (ELK3): 1.1 fold enrichment (6-mer frequency, TF over GST control) | binding signal (SPIC): 1.08 fold enrichment (6-mer frequency, TF over GST control) | binding signal (ELF4): 1.01 fold enrichment (6-mer frequency, TF over GST control) | binding signal (ELK4): 1.1 fold enrichment (6-mer frequency, TF over GST control) | binding signal (ETV2): 1.06 fold enrichment (6-mer frequency, TF over GST control) | binding signal (ELF3): 1.04 fold enrichment (6-mer frequency, TF over GST control) | binding signal (ERF): 1.13 fold enrichment (6-mer frequency, TF over GST control) | binding signal (ETV3L): 1.06 fold enrichment (6-mer frequency, TF over GST control) | binding signal (ETV7): 1.02 fold enrichment (6-mer frequency, TF over GST control)
